Experimental findings from PubChem BioAssay AID489018 (Southern Research Specialized Biocontainment Screening …, 2010) are described below.

Molecules are shown by their SMILES. The whole screen tested about 2,300 compounds, of which about 350 (15%) were called active. How the calls were made is not given here. A selection follows. Results with a measured potency or affinity are listed apart.

The nature of this assay: HepG2 cell cytotoxicity, dose response, cytotoxicity control for non-replicating M. tuberculosis project (AID 489018).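 Further: HepG2 human liver cells.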 The conditions noted are these: series mostly up to 20 µM.
With `Nc1ccccc1C#CC(=O)c1ccccc1`, the compound was called inactive. With `COC(=O)COc1ccc(-c2ccccc2)cc1C=O` the entry was “inactive”.

For `COc1ccc(OCCOC(=O)CCS(=O)(=O)c2ccc(C)cc2)cc1`, the outcome was inactive.

Regarding `CCOC(=O)c1ccsc1NC(=O)CCS(=O)(=O)c1ccccc1`, the call was inactive. With `COc1ccc(-c2cc(C(F)(F)F)nc(S(C)(=O)=O)n2)cc1` the entry was “inactive”; with `COc1ccc(C(=O)Cn2c(C)nc([N+](=O)[O-])c2Br)cc1`, “inactive”; with `O=C(COc1ccccc1)NC1CCCCC1`, “inactive”. Regarding `Cc1ccc2nc(/N=C(\N)NC(=O)NC3CCCCC3)nc(C)c2c1`, the compound was called inactive. With `Cn1cccc1/C=N\NC(=O)C1COc2ccccc2O1` (stereo unspecified) the entry was “inactive”; with `O=C(C/C=N\OCc1ccc([N+](=O)[O-])cc1)Nc1ccc(Cl)cc1`, “inactive”; with `O=C(NCC(c1cccs1)N1CCOCC1)c1cc([N+](=O)[O-])cc([N+](=O)[O-])c1` (stereo unspecified), “inactive”.

Consider `OC(CNCCc1ccc(C(F)(F)F)cc1)COc1cccc2ccccc12` (stereo unspecified), for which the call was inactive. With `OC(CNCCc1ccc(C(F)(F)F)cc1)COc1ccc2ccccc2c1` (stereo unspecified) the entry was “inactive”; with `Cn1ccsc1=NC(=O)c1ccccc1F`, “inactive”; with `CCc1ccc(C(=O)COC(=O)c2ccc(Cl)nc2)cc1`, “inactive”. Consider `Cc1cccc(NC(=O)COc2ccc(Br)cc2)n1`, for which the call was inactive. With `Cc1nc([N+](=O)[O-])c(Br)n1CC(=O)c1ccccc1` the entry was “inactive”. With `c1ccc(-c2nc3ccccn3c2NC2CCCC2)nc1` the entry was “inactive”. As for `O=C(N/N=C/C=C/c1ccccc1)c1ccncc1`, the call was inactive.

For `O=C(Nc1ccccn1)c1ccc(C(=O)c2ccccc2)cc1`, the result was inactive. For the compound `CC(C)(C)NCc1cc(Br)ccc1OCc1cccs1`, the outcome was inactive.

On to `CC(C)CCCn1c(O)c(/C=C2/C=CC=N2)c(=O)[nH]c1=O`, for which the result was inactive. Regarding `CC1=C(C)/C(=N\OS(=O)(=O)c2ccccc2)C=CC1=O`, the compound was called inactive. Regarding `CN(CC(=O)Nc1ccc(C#N)cc1)Cc1ccc(Cl)c(Cl)c1`, the call was inactive. As to `Cc1ccccc1-c1cc2c(nn1)-c1ccccc1C2=O`, the call was inactive. With `Nc1ccc2c(c1)oc1ccccc12` the entry was “inactive”; with `COc1cc(OC)cc(-c2nc3ccccc3c(=O)o2)c1`, “inactive”.

For `O=C(COC(=O)c1ccccc1)NC12CC3CC(CC(C3)C1)C2`, the compound was called inactive.

For the compound `O=C(CC(=O)c1ccccc1O)c1cccc(F)c1`, the outcome was inactive. With `O=C(O)c1ccc(NS(=O)(=O)/C=C/c2ccccc2)cc1O` the entry was “inactive”; with `CCn1c(NC(=O)C2CCCCC2)nc2ccccc21`, “inactive”; with `Cc1cc(NC(=O)COc2ccccc2)ccc1Cl`, “inactive”. With `O=c1cc(C(F)(F)F)[nH]c2c(C(F)(F)F)cccc12` the entry was “inactive”; with `CCc1nonc1NC(=O)COc1ccc(Cl)c(C)c1`, “inactive”; with `CCOC(=O)Nc1ccc2c(c1)N(C(=O)CCN1CCOCC1)c1ccccc1S2=O` (stereo unspecified), “inactive”.

Turning to `CCOC(=O)Nc1cccc(OCC(=O)Nc2ccccc2OC)c1`, the compound was called inactive. `O=C(Nc1nc2ccccc2[nH]1)c1ccc(F)cc1`: the compound was called inactive. With `O=C(Nc1nc2ccccc2[nH]1)c1cccc(Cl)c1` the entry was “inactive”; with `CN1CCC(O)(c2ccc(Cl)cc2)C(C(=O)c2ccc(Cl)cc2)C1` (stereo unspecified), “inactive”; with `O=C(COc1ccc(Cl)cc1)Nc1ccccc1Cl`, “inactive”. In the case of `CC(C)c1ccc(OCC(=O)NCc2ccccc2)cc1`, the outcome was inactive. With `Cc1ccc(C)c(-c2nnc(NC(=O)C3=COCCO3)o2)c1` the entry was “inactive”; with `O=C(NCCc1c[nH]c2ccccc12)c1cc2ccccc2oc1=O`, “inactive”; with `COc1ccccc1N1CCN(C(=O)c2ccc([N+](=O)[O-])s2)CC1`, “inactive”. For `Fc1ccc(-c2nn(-c3ccccc3)cc2CNCc2ccccc2)cc1`, the result was inactive. With `Cc1ccc(-n2cc(CNCCn3nc(C)cc3C)c(-c3ccc(F)cc3)n2)cc1`, the call was inactive. Take `Cc1cc(Br)ccc1OCC(=O)NNC(=O)C(=O)Nc1ccccc1`: the result was inactive. As to `O=C(CCN1C(=O)/C(=C/c2ccccc2Cl)SC1=S)N1CCCC1`, the compound was classed as inactive. With `COc1cccc(OCc2nnc(-c3cccs3)o2)c1` the entry was “inactive”; with `Cc1ccc(Oc2c(C(N)=O)cc([N+](=O)[O-])cc2[N+](=O)[O-])cc1`, “inactive”; with `Cc1csc(=Nc2cccnc2)n1CC1CCCCC1`, “inactive”.

As for `CCOC(=O)c1csc(COc2ccc(OC)cc2)n1`, the call was inactive. Consider `COc1ccc(O)c(C(=O)CC(=O)c2ccc(F)cc2)c1`, for which the compound was called inactive. With `Cc1ccc(NC(=O)C2=C(c3ccccc3)S(=O)(=O)CCS2(=O)=O)cc1` the entry was “inactive”. On to `CCOC(=O)C1CCN(Cc2ccc(-c3ccccc3)cc2)CC1`, for which the compound was classed as inactive. With `CCOC(=O)C1CCCN(Cc2ccc(OCc3ccccc3)cc2)C1` (stereo unspecified) the entry was “inactive”; with `Cc1ccc(C(=O)OCC(=O)N2CCCCCC2)c(O)c1`, “inactive”; with `CCCCC1CCC(C(=O)Nc2ccc(S(=O)(=O)Nc3nccs3)cc2)CC1` (stereo unspecified), “inactive”. With `Cc1nn(C)cc1/C=N/NC(=O)c1sc2ccccc2c1Cl` the entry was “inactive”.

`Cc1ccc(C(=O)N/N=C/c2cccc3ccccc23)cn1`: the compound was called inactive. With `CC(C)c1nnc(NC(=O)c2cc3cc(Br)ccc3oc2=O)s1` the entry was “inactive”; with `O=C(OCc1ccc([N+](=O)[O-])cc1)c1ccc2ccccc2n1`, “inactive”; with `CN(C)CC/C=C1\c2cc(Cl)ccc2Sc2cc(F)c(F)cc21`, “inactive”. On to `C/C(=N\NC(=O)c1cc([N+](=O)[O-])cc([N+](=O)[O-])c1)c1ccco1`, for which the result was inactive. With `O=C(CN1CCN(c2ccc([N+](=O)[O-])cc2)CC1)Nc1ccccn1` the entry was “inactive”; with `COc1ccc(CN=C(C#N)C2=C(O)c3ccccc3C2=O)cc1`, “inactive”. Turning to `O=c1c2cc(Cl)ccc2nc(-c2ccc([N+](=O)[O-])cc2)n1O`, the outcome was inactive. With `CCOC(=O)COn1c(-c2cccc(Cl)c2)nc2ccc([N+](=O)[O-])cc21` the entry was “inactive”.

For the compound `N/C(=N\OC(=O)c1cccc(Br)c1)c1ccc([N+](=O)[O-])cc1`, the compound was called inactive. With `O=c1c2c([N+](=O)[O-])cc([N+](=O)[O-])cc2sn1-c1ccc(Br)cc1` the entry was “inactive”. With `O=C(NCc1cccs1)c1cc(-c2ccc(O)cc2)on1` the entry was “inactive”; with `CC(C)(C)NC(=O)COC(=O)c1snc(C(=O)NC2CCCCC2)c1N`, “inactive”; with `CCS(=O)(=O)c1c([N+](=O)[O-])ncn1C`, “inactive”.

Turning to `COc1ccc([N+](=O)[O-])c(S(=O)(=O)c2ccc(Cl)cc2)n1`, the call was inactive. With `CCOC(=O)c1c(C)nc2cc(C)ccn12` the entry was “inactive”. For the compound `CCOc1ccc(C(=O)N/N=C/c2cccc3cccnc23)cc1`, the outcome was inactive. Regarding `CCOc1ccc(C(=O)N/N=C(/C)C2C(=O)c3ccccc3C2=O)cc1`, the compound was called inactive. For the compound `COC(=O)c1ccc(COC(=O)c2ccccn2)cc1`, the outcome was inactive. For the compound `CCc1ccc(/C=N/NC(=O)c2ccccn2)cc1`, the compound was called inactive. With `O=C1NC(=O)N(Cc2ccc(F)cc2)C(=O)/C1=C\c1ccc([N+](=O)[O-])s1`, the compound was classed as inactive. As to `O=C(OCc1nnc(-c2ccccc2)o1)c1ccc(Br)o1`, the result was inactive.

As for `Cc1ccccc1-n1c(C)cc(/C=N/NC(=O)c2ccncc2)c1C`, the compound was classed as inactive. With `CC(C)Cn1c([N+](=O)[O-])nc2c1c(=O)[nH]c(=O)n2C`, the result was inactive. In the case of `CN1CCC(O)(c2cccs2)C(C(=O)c2cccs2)C1` (stereo unspecified), the compound was called inactive. Take `COc1ccc(C(C#N)=C2C=CC(=NO)C=C2)cc1`: the outcome was inactive. With `CC/C(=C\C=C\[C@@H]1C=C[C@@H]2CCC[C@H]2[C@@H]1C(=O)c1ccc[nH]1)[C@@H]1O[C@@H]([C@@H](C)C(=O)O)CC[C@@H]1C` the entry was “inactive”; with `CCOc1cc(-c2sc(Nc3cc(C)ccc3OC)n[n+]2-c2ccccc2)ccc1OC`, “inactive”; with `O=C(COc1ccc(Br)cc1)Nc1ccc([N+](=O)[O-])cn1`, “inactive”. With `CC(=O)Nc1ccc(NC(=O)c2cc([N+](=O)[O-])cc([N+](=O)[O-])c2)cc1` the entry was “inactive”; with `O=C1/C(=C/C=C/c2ccccc2)Oc2c1ccc(O)c2CN1CCN(CCO)CC1`, “inactive”. In the case of `CC(Oc1ccc2ccccc2c1)C(=O)NNC(=S)NC(=O)c1ccco1` (stereo unspecified), the call was inactive. With `CCCOc1ccc(C(=O)NNC(=S)NC(=O)c2cccs2)cc1` the entry was “inactive”; with `CCCOC(=O)c1ccc(NC(=O)c2ccc(Br)o2)cc1`, “inactive”. With `Clc1cccc(-c2ccc(CNCc3ccccn3)o2)c1` the entry was “inactive”; with `CCCc1cc(=O)n2[nH]c(C)c(-c3ccccc3)c2n1`, “inactive”; with `Cc1cc(C)nc(-n2nc(C)cc2Nc2ccccc2)n1`, “inactive”. As to `COc1cc(N=c2ssnc2Cl)cc(OC)c1OC`, the call was inactive. With `CCN(CC)c1ccc(-c2sc(Nc3ccccc3)n[n+]2-c2ccc(F)cc2)cc1` the entry was “inactive”; with `Cc1nn(-c2ccccc2)nc1C(=O)c1c(C)[nH]n(-c2ccccc2)c1=O`, “inactive”; with `O=C(Nc1ncc(Cc2ccccc2Cl)s1)C1=NCCN1`, “inactive”.

With `O=C(NC1CCCCC1)c1nc2c(nnn2Cc2ccccc2Cl)c(=O)[nH]1`, the result was inactive. With `CCOC(=O)N1CCC(N2CCCC(C(=O)c3ccc4cc(OC)ccc4c3)C2)CC1` (stereo unspecified) the entry was “inactive”.

For `CNC(C)C#Cc1ccc2oc3cc(C)c(C)cc3c(=O)c2c1` (stereo unspecified), the compound was classed as inactive. `CCCCOC(=O)c1ccc(NC(=O)c2nn(C)cc2Br)cc1`: the compound was classed as inactive. With `O=S1(=O)N=C(N/N=C/C=C/c2ccccc2)c2ccccc21` the entry was “inactive”. In the case of `Cc1ccc(/C=C2\SC(=S)N(C3CCS(=O)(=O)C3)C2=O)o1` (stereo unspecified), the outcome was inactive. With `CC(C)c1nnc(NC(=O)c2c(O)c3cccc4c3n(c2=O)CCC4)s1` the entry was “inactive”. With `O=C(NNC(=O)c1ccccc1F)c1ccc(-c2ccc(Cl)cc2)o1` the entry was “inactive”; with `COC(=O)c1cn(NC(=O)c2cnccn2)c(=O)c2ccccc12`, “inactive”.

As to `CCOC(=O)c1cc(-c2c(Cl)cccc2Cl)no1`, the result was inactive. Turning to `Cn1cnc([N+](=O)[O-])c1Sc1ccc([N+](=O)[O-])cc1`, the compound was classed as inactive. In the case of `Clc1ccc(-c2ccc(CNCc3ccccn3)o2)cc1`, the call was inactive.

`Fc1ccc(-c2ccc(CNCc3ccccn3)o2)cc1Cl`: the compound was called inactive. With `CCOC(=O)c1cc(COc2cc(Cl)cc(Cl)c2)on1` the entry was “inactive”; with `Cc1cccc(OCC(=O)NNC(=O)c2cc3ccccc3oc2=O)c1`, “inactive”.

Turning to `O=C(COc1ccc2ccccc2c1)N/N=C/c1ccccn1`, the compound was called inactive.
